Records with an inconclusive call do not appear. The source made the active and inactive calls. How the source made its calls, unless noted: active means hit-call score of the fitted dose curve at least 0.9, where 1 is the maximum; inactive means score below 0.9.
Test system: SRY-box transcription factor 17 (SOX17) Protein Expression, Deisenroth Lab, SOX17 (gene 64321)
Assay: CCTE_Deisenroth_DEVTOX-GLR_legacy_Sox17: (Legacy) CCTE's DevTox GLR-Endo Assay Evaluation of SRY-box transcription factor 17 (SOX17) Protein Expression, Deisenroth Lab (AID 2284341)
Conditions: actives raise or lower the signal
Method in brief: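 RUES2-GLR human pluripotent cells, seeded 24 h, then differentiated 48 h in defined media with two chemical exposures 24 h apart (1 nM - 200 uM, 10 points). Sox17+ fraction from high-content fluorescence imaging; bidirectional fit versus 0.2% DMSO.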
In the case of O=c1[nH]cc(F)c(=O)[nH]1, the AC50 is reported as 8.47 µM (active).
For COc1cccc2c1C(=O)c1c(O)c3c(c(O)c1C2=O)C[C@@](O)(C(=O)CO)C[C@@H]3O[C@H]1C[C@H](N)[C@H](O)[C@H](C)O1, the AC50 was 4.93 µM (active).
With CC(=O)Oc1ccccc1C(=O)O the outcome was “inactive”.
With CC1=C(/C=C/C(C)=C/C=C/C(C)=C/CO)C(C)(C)CCC1 the AC50 was 33.5 µM (active).
For COc1ccc2c(c1)c(CC(=O)O)c(C)n2C(=O)c1ccc(Cl)cc1, the AC50 was 15.5 µM (active).
With CCCc1cc(=O)[nH]c(=S)[nH]1 the outcome was “inactive”.

Test system: not listed separately
Assay: CCTE_Mundy_HCI_iCellGluta_NOG_NeuriteCount: CCTE's Neurite Outgrowth Assay in iCellGluta cells for Neurite Count, Mundy Lab (AID 2284342; active means hit-call score of the fitted dose curve at least 0.9, where 1 is the maximum;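 further: chemical exposure about 48 hours starting 2 hours after plating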)
Conditions: not given
In the case of OC[C@@H](O)[C@@H](O)[C@H](O)[C@H](O)CO, the outcome is reported as “inactive”.
With CC(=O)Oc1ccccc1C(=O)O the outcome was “inactive”.
With C[Si]1(C)O[Si](C)(C)O[Si](C)(C)O[Si](C)(C)O1 the outcome was “inactive”.

Test system: SERPINA7 (gene 6906)
Assay: CCTE_GLTED_hTBG: CCTE's human Thyroxine-binding Globulin (TBG) Inhibition Assay, Great Lakes Toxicology and Ecology Division (GLTED) Lab (AID 2284343; active means hit-call score of the fitted dose curve at least 0.9, where 1 is the maximum;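 further: active chemicals lower fluorescence versus DMSO baseline by displacing probe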)
Conditions: not given
Method in brief: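 Measures how far test chemicals displace ANSA bound to purified human TBG. The read-out is fluorescence at 380 nm excitation and 475 nm emission, taken after 2 h of incubation.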
With COc1cc(S(=O)(=O)O)c(C)cc1N=Nc1c(O)ccc2cc(S(=O)(=O)O)ccc12 the AC50 was 35 µM (active).
In the case of Nc1ccc(S(=O)(=O)c2ccc(N)cc2)cc1, the AC50 is reported as 50 µM (active).
In the case of CCOC(=O)C(C)(C)Oc1ccc(Cl)cc1, the AC50 is reported as 24.9 µM (active).
With Cc1cccc(Nc2cc(Cl)nc(SCC(=O)O)n2)c1C the AC50 was 22 µM (active).
In the case of Cc1cc(NC(=O)C(=O)O)cc(C)c1Oc1ccc(O)c2c1CCC2, the AC50 is reported as 0.667 µM (active).
For Cc1ccc(C)c(O)c1C, the AC50 was 33.1 µM (active).
For CCCCC(CC)COC(=O)CC(C(=O)OCC(CC)CCCC)S(=O)(=O)O (centres undefined), the AC50 was 1.95 µM (active).
In the case of CC(=O)Oc1ccccc1C(=O)O, the AC50 is reported as 22.8 µM (active).
With C=CCOC(=O)c1ccccc1C(=O)OCC=C the AC50 was 19.5 µM (active).
With COc1ccc2c(c1)c(CC(=O)O)c(C)n2C(=O)c1ccc(Cl)cc1 the AC50 was 1.71 µM (active).
With Oc1ccc2ccccc2c1N=Nc1ccccc1 the AC50 was 22.2 µM (active).

Test system: SRY-box transcription factor 2 (SOX2) Protein Expression, Deisenroth Lab, SOX2 (gene 6657)
Assay: CCTE_Deisenroth_DEVTOX-GLR_legacy_Sox2: (Legacy) CCTE's DevTox GLR-Endo Assay Evaluation of SRY-box transcription factor 2 (SOX2) Protein Expression, Deisenroth Lab (AID 2284346)
Conditions: not given
Method in brief: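 RUES2-GLR human pluripotent cells were differentiated for 48 h with two chemical doses 24 h apart, over 1 nM-200 uM. Sox2+ cells were those above 5x BMAD of the endoderm-control median; percent Sox2+ minus the 0.2% DMSO median was used, from n=4 replicates.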
In the case of O=c1[nH]cc(F)c(=O)[nH]1, the AC50 is reported as 22 µM (active).
With COc1cccc2c1C(=O)c1c(O)c3c(c(O)c1C2=O)C[C@@](O)(C(=O)CO)C[C@@H]3O[C@H]1C[C@H](N)[C@H](O)[C@H](C)O1 the AC50 was 0.107 µM (active).
With CC(=O)Oc1ccccc1C(=O)O the outcome was “inactive”.
In the case of CC1=C(/C=C/C(C)=C/C=C/C(C)=C/CO)C(C)(C)CCC1, the AC50 is reported as 55.7 µM (active).
In the case of COc1ccc2c(c1)c(CC(=O)O)c(C)n2C(=O)c1ccc(Cl)cc1, the AC50 is reported as 17 µM (active).
In the case of CCCc1cc(=O)[nH]c(=S)[nH]1, the outcome is reported as “inactive”.

Test system: SRY-box transcription factor 2 (SOX2) Protein Expression, Deisenroth Lab, SOX2 (gene 6657)
Assay: CCTE_Deisenroth_DEVTOX-GLR_Endo_SOX2: CCTE's DevTox GLR-Endo Assay Evaluation of SRY-box transcription factor 2 (SOX2) Protein Expression, Deisenroth Lab (AID 2284412; active means hit-call score of the fitted dose curve at least 0.9, where 1 is the maximum)
Conditions: not given
Method in brief: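 RUES2-GLR human pluripotent cells were seeded 24 h, then differentiated 48 h with two chemical exposures 24 h apart. Cells were fixed, nuclei stained and imaged by high-content microscopy. Endpoint is %SOX2+ cells over cell count, minus 0.2% DMSO control; 10-point series 1 nM–200 uM.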
For O=c1[nH]cc(F)c(=O)[nH]1, the AC50 was 34.3 µM (active).
For COc1cccc2c1C(=O)c1c(O)c3c(c(O)c1C2=O)C[C@@](O)(C(=O)CO)C[C@@H]3O[C@H]1C[C@H](N)[C@H](O)[C@H](C)O1, the AC50 was 2.25 µM (active).
For CC(=O)Oc1ccccc1C(=O)O, the outcome was “inactive”.
With COc1ccc2c(c1)c(CC(=O)O)c(C)n2C(=O)c1ccc(Cl)cc1 the AC50 was 6.34 µM (active).

Test system: SRY-box transcription factor 17 (SOX17) Protein Expression, Deisenroth Lab, SOX17 (gene 64321)
Assay: CCTE_Deisenroth_DEVTOX-GLR_Endo_SOX17: CCTE's DevTox GLR-Endo Assay Evaluation of SRY-box transcription factor 17 (SOX17) Protein Expression, Deisenroth Lab (AID 2284413)
Conditions: not given
Description: CCTE_Deisenroth_DEVTOX-GLR_Endo assay is a cell-based, multiplex-readout assay that uses RUES2-GLR, a human pluripotent cell line, with measurements taken at 48 hours after chemical dosing in a 384-well microplateCCTE_Deisenroth_DEVTOX-GLR_Endo_SOX17 is 1 of 4 assay components calculated from the CCTE_Deisenroth_DEVTOX-GLR_Endo assay and it measures the percentage of cells in an endoderm state. Using a type of inducible fluorescent protein reporter, gain-of-signal activity can be used to understand changes in gene expression with fluorescent microscopy. The percentage of SOX17+ cells are determined by calculating the number of SOX17+ cells divided by the cell count. To generalize the intended target to other relatable targets, this assay component is annotated to the transcription factor intended target family, where the subfamily is SRY-related HMG-box.Data from the assay component CCTE_Deisenroth_DEVTOX-GLR_Endo_SOX17 was analyzed as 1 assay endpoint. The endpoint is the percent change in SOX17+ cell population relative to the 0.2% DMSO control in the CCTE_Deisenroth_DEVTOX-GLR_Endo assay. This assay endpoint can be referred to as a primary readout since this assay has produced multiple assay endpoints where this one serves as a measure of endoderm differentiation.
(§1) All assay protocols are aligned to the DevTox GLR-Endo assay workflow. Cells are seeded into 384-well microplates for 24 hours prior to initiating differentiation in defined media for a total duration of 48 hours. A total of two chemical exposures are administered in 24-hour intervals during the 48-hour differentiation period. At the assay termination point, cells are fixed and stained with a fluorescent dye demarcating the nucleus. High-content imaging is used to acquire brightfield and fluorescent channel images across 5 fields per well. Cell identification and mean biomarker fluorescence intensities are calculated with image analysis software to determine the total cell counts for viability assessment and the biomarker expression frequency for each lineage-dependent assay. A typical experimental design tests a 10-point concentration series (1 nM - 200 uM) for 28 compounds in single technical replicate. Assay plate controls include non-differentiated pluripotent cells (baseline control), lineage-specific differentiated cells (differentiation control), and DMSO solvent exposed differentiated cells (solvent control). Experiments typically comprise a minimum of four experimental replicates (n=4).
With O=c1[nH]cc(F)c(=O)[nH]1 the AC50 was 9.06 µM (active).
With COc1cccc2c1C(=O)c1c(O)c3c(c(O)c1C2=O)C[C@@](O)(C(=O)CO)C[C@@H]3O[C@H]1C[C@H](N)[C@H](O)[C@H](C)O1 the AC50 was 5.85 µM (active).
In the case of CC(=O)Oc1ccccc1C(=O)O, the outcome is reported as “inactive”.
With CC1=C(/C=C/C(C)=C/C=C/C(C)=C/CO)C(C)(C)CCC1 the AC50 was 33.6 µM (active).
In the case of COc1ccc2c(c1)c(CC(=O)O)c(C)n2C(=O)c1ccc(Cl)cc1, the AC50 is reported as 16 µM (active).
For CCCc1cc(=O)[nH]c(=S)[nH]1, the outcome was “inactive”.

Test system: Brachyury (BRA) Protein Expression, TBXT (gene 6862)
Assay: CCTE_Deisenroth_DEVTOX-GLR_Endo_BRA: CCTE's DevTox GLR-Endo Assay Evaluation of Brachyury (BRA) Protein Expression, Deisenroth Lab (AID 2284417)
Conditions: not given
Method in brief: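 RUES2-GLR human pluripotent cells, seeded 24 h, then differentiated 48 h in defined media with two chemical exposures 24 h apart (10-point series, 1 nM - 200 uM). Fixed, nuclear-stained, imaged; endpoint is percent BRA+ cells minus 0.2% DMSO control.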
For O=c1[nH]cc(F)c(=O)[nH]1, the AC50 was 20.3 µM (active).
With COc1cccc2c1C(=O)c1c(O)c3c(c(O)c1C2=O)C[C@@](O)(C(=O)CO)C[C@@H]3O[C@H]1C[C@H](N)[C@H](O)[C@H](C)O1 the AC50 was 0.0902 µM (active).
For CC(=O)Oc1ccccc1C(=O)O, the outcome was “inactive”.
With CC1=C(/C=C/C(C)=C/C=C/C(C)=C/CO)C(C)(C)CCC1 the AC50 was 66 µM (active).
With COc1ccc2c(c1)c(CC(=O)O)c(C)n2C(=O)c1ccc(Cl)cc1 the AC50 was 12.5 µM (active).
For CCCc1cc(=O)[nH]c(=S)[nH]1, the outcome was “inactive”.

Test system: not listed separately
Assay: CCTE_Deisenroth_DEVTOX-GLR_Endo_CellCount: Viability Assessment in CCTE's DevTox GLR-Endo Assay, Deisenroth Lab (AID 2284420)
Conditions: not given
Method in brief: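 Viability in differentiating RUES2-GLR cultures is scored by fluorescent nuclear counts after 48 h and two 24-hourly chemical treatments, as percent change from the 0.2% DMSO control.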
For O=c1[nH]cc(F)c(=O)[nH]1, the AC50 was 5.89 µM (active).
With COc1cccc2c1C(=O)c1c(O)c3c(c(O)c1C2=O)C[C@@](O)(C(=O)CO)C[C@@H]3O[C@H]1C[C@H](N)[C@H](O)[C@H](C)O1 the AC50 was 0.00878 µM (active).
In the case of CC(=O)Oc1ccccc1C(=O)O, the outcome is reported as “inactive”.
With CC1=C(/C=C/C(C)=C/C=C/C(C)=C/CO)C(C)(C)CCC1 the AC50 was 34.7 µM (active).
With COc1ccc2c(c1)c(CC(=O)O)c(C)n2C(=O)c1ccc(Cl)cc1 the AC50 was 10.1 µM (active).
In the case of CCCc1cc(=O)[nH]c(=S)[nH]1, the outcome is reported as “inactive”.

Test system: SRY-box transcription factor 17 (SOX17) Protein Expression, Deisenroth Lab, SOX17 (gene 64321)
Assay: CCTE_Deisenroth_DEVTOX-GLR_Pluri_SOX17: CCTE's DevTox GLR-Pluri Assay Evaluation of SRY-box transcription factor 17 (SOX17) Protein Expression, Deisenroth Lab (AID 2284427; active means hit-call score of the fitted dose curve at least 0.9, where 1 is the maximum)
Conditions: not given
Description: CCTE_Deisenroth_DEVTOX-GLR_Pluri assay is a cell-based, multiplex-readout assay that uses RUES2-GLR, a human pluripotent cell line, with measurements taken at 48 hours after chemical dosing in a 384-well microplateCCTE_Deisenroth_DEVTOX-GLR_Pluri_SOX17 is 1 of 4 assay components calculated from the CCTE_Deisenroth_DEVTOX-GLR_Pluri assay and it measures an the percentage of cells in an endoderm state. Using a type of inducible fluorescent protein reporter, gain-of-signal activity can be used to understand changes in gene expression with fluorescent microscopy. The percentage of SOX17+ cells are determined by calculating the number of SOX17+ cells divided by the cell count. To generalize the intended target to other relatable targets, this assay component is annotated to the transcription factor intended target family, where the subfamily is SRY-related HMG-box.Data from the assay component CCTE_Deisenroth_DEVTOX-GLR_Pluri_SOX17 was analyzed as 1 assay endpoint. The endpoint is the percent SOX17+ cell population minus the 0.2% DMSO control in the CCTE_Deisenroth_DEVTOX-GLR_Pluri assay. This assay endpoint can be referred to as a secondary readout since this assay has produced multiple assay endpoints where this one serves as a measure of endoderm differentiation.
as §1
In the case of O=c1[nH]cc(F)c(=O)[nH]1, the AC50 is reported as 7.95 µM (active).
For COc1cccc2c1C(=O)c1c(O)c3c(c(O)c1C2=O)C[C@@](O)(C(=O)CO)C[C@@H]3O[C@H]1C[C@H](N)[C@H](O)[C@H](C)O1, the AC50 was 0.27 µM (active).
In the case of CC(=O)Oc1ccccc1C(=O)O, the outcome is reported as “inactive”.
For CC1=C(/C=C/C(C)=C/C=C/C(C)=C/CO)C(C)(C)CCC1, the AC50 was 39.3 µM (active).
For COc1ccc2c(c1)c(CC(=O)O)c(C)n2C(=O)c1ccc(Cl)cc1, the AC50 was 2.61 µM (active).
For CCCc1cc(=O)[nH]c(=S)[nH]1, the outcome was “inactive”.

— PubChem BioAssay (EPA / NIEHS)
